# Screens as filed in PubChem BioAssay.
# Sm TGR block: inhibitors of Schistosoma mansoni thioredoxin glutathione reductase | AID 485364 | Q962Y6 | 3% of 360,000 active | Potency, µM (highest dose often 114 µM), inactives show at the highest dose activity change, negative = inhibition, usual class: inhibitors | purified TGR, DTNB reduction, TNB absorbance 405 nm; active = well fitted inhibition curve with a large enough effect; inconclusive = small, poorly fitted or top-dose-only effect; inactive = no such curve, though single readings can be large or run the other way; also: potency is read from the fitted curve at half-maximal effect; % is scaled to controls: 0 for no effect and ±100 for the full control effect; nearly all actives have a fitted effect of over 60% in size
#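 TGR 20 nM + NADPH 100 uM (dispensed conc.), cpd preinc 15 min RT; start with NADPH (500 uM addition) then DTNB (15 mM addition). Kinetic TNB absorbance, 405 nm filter. Four-parameter Hill fit across titration.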
# Shiga toxin inh: inhibitors of Shiga toxin in Vero cells; 9.2% of 290,000 active; Vero cells, Shiga toxin protein synthesis inhibition reporter; AID 2315; inhibition, % at 38.7 µM; in the data active = inhibition mostly above about 28%, no sharp cut-off; inactive = mostly below about 43%; also: 0% is about no effect
# Cycloheximide cs: counter-screen for Shiga toxin inhibitors: cycloheximide protein synthesis inhibition; 12% of 300,000 active; AID 2314; cell reporter, cycloheximide protein synthesis inhibition counterscreen; max response, %; in the data active = max response mostly above about 13%, no sharp cut-off; inactive = mostly below about 14%; also: read at 38.3 µM for the half of the compounds with a filed dose; 0% is about no effect
# FMDV inh: antivirals against foot and mouth disease virus; FMDV antiviral cell-based qHTS; Potency, µM (highest dose often 57.9 µM), for inactives: top-dose activity change, negative = inhibition, hits mostly inhibitors; 1.2% of 410,000 active; AID 1159524; calls by dose curve; tested in HEK293T cells; also: read-out not given here; potency is read from the fitted curve at half-maximal effect; % is scaled to controls: 0 for no effect and ±100 for the full control effect; nearly all actives have a fitted effect of over 45% in size
# The depositor's hits bear a star; ? = inconclusive; / = no result given; [ ] = remark or other dose. In the library only some 12% were active in any assay of this set; here they are far more common.
SMILES,Sm TGR block,Shiga toxin inh,Cycloheximide cs,FMDV inh
CCOC(=O)c1sc2ncnc(NCC(c3cccs3)N(C)C)c2c1C (stereo not drawn),14%[11.4 µM],40,24*,4%
Cc1c(C(=O)O)cccc1-c1ccc(/C=C2/NC(=O)N(c3ccccc3)C2=O)o1,-27%,40,28*,30%
CCCN(CCC)C(=O)Cn1nnc2sc(-c3ccccc3)cc2c1=O,-11%,/,/,-6%
O=S(=O)(c1ccc(Cl)cc1)c1nnn2c1nc(NC1CCCCC1)c1sccc12,1%,/,/,?
COc1ccc(-n2c(C)cc(C3=NNC(=NC4CC4)SC3)c2C)cc1,-11%,85*,40*,-37%
Cc1nc(C(=O)Nc2ccccc2)sc1C1(C)CC(c2cccnc2)=NO1 (stereo not drawn),-1%,42*,25*,16%
O=C(N/N=C/c1c(O)n(CCc2ccc(F)cc2)c(=O)[nH]c1=O)c1ccncc1,?,-1,15,2%
CCOC(=O)Nc1ccc2c(c1)N(C(=O)CCN(CC)CC)c1ccccc1CC2,-9%,/,-2,1%
Nc1cc(C(=O)OCC(=O)N2CCN(C(=O)COC(=O)c3ccc(Cl)c(N)c3)CC2)ccc1Cl,0%,/,/,0%
CCOC(=O)N1CCN(Cc2nc3cc(NC(=O)c4ccco4)ccc3n2C)CC1,50µM*,8,29,-1%
Cc1cc(/C=C2\C(=O)NN(c3ccccc3)C2=O)c(C)n1-c1ccccc1O,2%,46*,34*,7%
Cc1ccc(C)c(NC(=O)C2CC3CCC2C3)c1 (stereo not drawn),-19%,23,14*,44%
Cc1oc(-c2ccc(Cl)cc2)nc1CS(=O)CC(=O)NCCc1ccccc1 (stereo not drawn),22µM*,/,/,22%
Cc1ccc(Cn2c(=O)n(-c3cccc(C(F)(F)F)c3)c(=O)c3c(C)c(C)sc32)c(C)c1,6%,/,/,0%
Cc1cccc(NC(=O)Nc2ccc3c(c2)CCC3)c1,1%,97*,56*,48%
CC(=O)Nc1ccc(SCC(=O)c2cc(C)n(CC(F)(F)F)c2C)cc1,-31%,71*,35*,19%
Cc1cc(C)cc(OCC(=O)Nc2ccc(-c3nc4ccccc4s3)cc2)c1,2%,/,/,38%
O=C(O)CN1C(=O)/C(=C\c2cc(Br)ccc2OCc2ccccc2Cl)SC1=S,?,77*,42*,-16%
N#Cc1ccc(C#Cc2ccc3oc4ccccc4c(=O)c3c2)cc1,/,/,/,4%
CCC(=O)Nc1cccc(NC(=S)NC(=O)c2ccc(C)cc2)c1,/,102*,46*,29%
N/C(=N\OC(=O)c1ccccc1Br)c1ccc([N+](=O)[O-])cc1,?,19*,10*,59%
O=C(O)c1ccccc1C(=O)Nc1ccccc1,8%,-2,6,-15%
CCCc1ccc(C(=O)/C=C/N(C)C)cc1,4%,42*,14*,-28%
CN(C)c1ccc(CNC(=O)C2CCN(S(=O)(=O)c3ccc4c(ccn4C)c3)CC2)cc1,2%,/,/,-15%
CCCN(CCC)C(=O)C1CCN(c2cc(C)nc3c(-c4ccc(Cl)cc4)c(C)nn23)CC1,5%,/,/,-23%
SMILES,Sm TGR block,Shiga toxin inh,Cycloheximide cs,FMDV inh
O=C(COC(=O)C1CC1)NCCc1ccccc1,/,/,/,25%
COc1ccc(CCN2C(=O)CSC2=Nc2ccc(C)cc2C)cc1OC,8%,-1,-1,13µM*
NC(=O)c1ccc(NC(=O)Cc2cccs2)cc1,-7%,16,3,-8%
Cc1cc(C)c(NC(=O)C2CCN(C(=O)N3CCOc4ccccc43)CC2)c(C)c1,8%,/,/,?
C#CCNC(=O)C1=C[C@H](c2ccc3c(c2)OCO3)[C@@H](CCCO)[C@H](OCC)O1,45µM*,-12,-4,-19%
CCOC(=O)Cc1csc(N/N=C/c2ccc(Cl)cc2)n1,-18%,53*,31*,-29%
COc1ccc(CCC(=O)NCc2nc3cccnc3n2Cc2ccc(OC)cc2)cc1,5%,/,/,-1%
O=C(COC(=O)c1ccc(N2CCCC2=O)cc1)c1ccccc1,0%,83*,31*,27%
COc1cc(NC(=O)c2cnc(N)o2)cc(C(=O)Nc2cccc(C(F)(F)F)c2)c1,0%,-4,-3,18µM*
CCc1nc2oc3ccccc3c(=O)c2cc1C(=O)OC,-10%,51*,24*,70%
N#Cc1ccccc1COC(=O)c1cc(=O)c2ccccc2o1,-12%,46,8,5%
O=C(c1ccc(CS(=O)(=O)c2ccccc2)o1)N1CCC2(CC1)OCCO2,22µM*,-4,-6,6%
CN(C)C(CNc1ncnc2sccc12)c1cccs1 (stereo not drawn),1%,17,12,-5%
Cc1cc(N/N=C/c2ccc(O)cc2O)c2ccccc2n1,3%,22,5,-5%
Cc1cccc(C)c1OCC(=O)Nc1nnc(C2CCCO2)s1 (stereo not drawn),-7%,-4,-9,-11%
CCOc1ccccc1CNC(=O)c1cn(-c2ccc(OC)cc2)c(=O)c2ccccc12,0%,/,/,-10%
O=C(CN1C(=O)c2ccccc2C1=O)c1ccc(F)cc1,-1%,49,26*,42%
COc1ccccc1NC(=O)NCc1ccc2c(c1)OCO2,-10%,-1,11*,/
CCc1cc(C(=O)Nc2cnn(Cc3ccccc3C)c2)no1,-2%,/,/,43%
CNC(=O)c1c(NC(=O)c2cc(=O)c3ccccc3o2)sc2c1CCC2,-1%,/,/,22%
CCC(=O)OCCCNc1nc(-c2ccc(Cl)cc2)nc2ccccc12,2%,/,/,-1%
COc1ccc(CNC(=O)Cn2c(=O)nc(-c3ccccc3F)c3cc(Cl)ccc32)cc1OC,-7%,/,/,14%
Cc1ccc(NC(=O)C(=O)NCC(c2ccc3c(c2)OCO3)N2CCN(C)CC2)c(C)c1 (stereo not drawn),0%,/,/,-6%
O=S(=O)(Nc1ccc(O)c2ccccc12)c1ccc(Br)cc1,20µM*,-5,-3,/
CCc1nnc(SCC(=O)Nc2ccc(OC)c(OC)c2)c2cc3occc3n12,1%,/,/,?
SMILES,Sm TGR block,Shiga toxin inh,Cycloheximide cs,FMDV inh
Cc1ccc(NC(=O)CSc2nc3ccc(NC(=O)c4cccs4)cc3s2)c(C)c1,3%,/,/,16%
OC(c1ccccc1)c1nc2ccccc2n1Cc1c(F)cccc1Cl (stereo not drawn),6%,/,/,-19%
CS(=O)(=O)N1CCC(N2CCN(Cc3ccccc3)C(=O)C2=O)CC1,-1%,/,/,-4%
Nc1ccc(C#Cc2ccc3c(=O)c4ccccc4oc3c2)cc1,?,28*,37*,52%
O=C(CSCc1ccccc1)N1CCN(c2ccc(F)cc2)CC1,16%,21,45*,/
O=C(NC(=S)Nc1cccc(CO)c1)c1ccc(-c2ccccc2)cc1,-21%,64*,25*,-12%
COc1ccccc1/C=C/C(=O)c1c2c(c(C)[nH]c1=O)CCCC2,45µM*,23,9,?
C=CCSc1nsc(NC(=O)Nc2ccc(F)cc2)n1,-2%,101*,43*,-28%
CCOC(=O)c1cc(-c2ccco2)nc2c1c(C)nn2-c1ccccc1,8.9µM*,-7,-2,-16%
CC(C)Cn1cc(NC(=O)NCc2cccc(Cl)c2)c2ccccc2c1=O,0%,/,/,-18%
